Bioassay records (PubChem BioAssay)
hgDAF-12 ag – activates the H. glycines DAF-12 receptor ligand-binding domain | HEK293 GAL4-hgDAF12 UAS-luciferase reporter, agonist luminescence; normalized to butyrate control | activation, % at 6.8 µM | 1.8% of 370,000 active | AID 687014;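 active = activation above a cutoff set at the mean of all screened compounds plus 3 SD, cut at about 10% in these data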;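 also: 0% = DMSO wells and 100% = sodium butyrate wells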
ssDAF-12 act – S. stercoralis DAF-12 activation, primary screen; HEK293 ssDAF-12/GRIP1 lit1-tk-luc reporter, luminescence; % of 3 µM dafachronic acid response; activation, % at 6.8 µM; 1% of 370,000 active; AID 652126;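 active = activation above the mean over all tested compounds plus 3 SD, cut at about 0.9% in these data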;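 also: 0% = DMSO-only wells and 100% = 3 µM delta7-dafachronic acid wells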
DAX1 inh-1 – inhibits human nuclear receptor DAX1; P51843; HEK293 Gal4-DAX1 luciferase reporter, luminescence; inhibition, % at 6.75 µM; 0.99% of 340,000 active; AID 504766;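 active = inhibition above the mean over all tested compounds plus 3 SD, cut at about 4.2% in these data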;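 also: 0% = DAX1-transfected cells with DMSO and 100% = empty-vector control cells with DMSO; inhibition shows as a rise in luminescence from relieved DAX1 repression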
hcDAF12 agonist – activates DAF-12 receptor from parasite H. contortus; HEK293 hcDAF-12 lit1-tk-luc reporter, luminescence; 0% DMSO, 100% Δ7-dafachronic acid; activation, % at 6.8 µM; 1.4% of 370,000 active;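 active = activation above the mean of all tested compounds plus 3 SD, cut at about 5.5% in these data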;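 also: 100% = response to 3 µM Δ7-dafachronic acid high control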
DAX1 inh-2 – DAX1 (NR0B1) inhibition, primary screen; AID 652010; HEK293T StAR-luciferase reporter, SF-1/DAX-1 repression relief; 1.1% of 370,000 active; inhibition, % at 6.8 µM;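 active = inhibition above the mean over all tested compounds plus 3 SD, cut at about 3.6% in these data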;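 also: 0% = DAX-1 cells with DMSO and 100% = cells lacking DAX-1 with DMSO; higher inhibition means more luminescence from relief of DAX-1 repression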
LXRb hcDAF ctr – counter-screen for hcDAF-12 agonists: agonists of human LXR-beta; shares compounds with hcDAF12 agonist; HEK293 Gal4-LXR tk-luc reporter, luminescence, 24 h; normalized: DMSO 0%, positive control 100%; activation, % at 6.8 µM; 3,400 tested, under 10 active;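 active = mean percent activation of the reporter above a cutoff set as the average over tested compounds plus their standard deviation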
Target sequence (P55055 whole entry, looked up, the tested form may be a part): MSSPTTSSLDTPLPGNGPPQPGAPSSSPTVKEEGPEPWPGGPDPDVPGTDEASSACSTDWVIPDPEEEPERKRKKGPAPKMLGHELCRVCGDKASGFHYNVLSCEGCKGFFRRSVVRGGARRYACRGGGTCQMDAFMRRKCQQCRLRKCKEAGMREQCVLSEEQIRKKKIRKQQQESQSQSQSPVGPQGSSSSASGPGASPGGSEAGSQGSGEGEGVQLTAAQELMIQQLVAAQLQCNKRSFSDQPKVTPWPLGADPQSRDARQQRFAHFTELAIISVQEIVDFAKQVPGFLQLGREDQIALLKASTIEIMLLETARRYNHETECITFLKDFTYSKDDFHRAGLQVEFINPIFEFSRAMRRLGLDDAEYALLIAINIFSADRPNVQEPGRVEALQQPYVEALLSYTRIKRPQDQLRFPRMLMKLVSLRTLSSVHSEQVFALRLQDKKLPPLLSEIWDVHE
hcDAF12 conf – hcDAF-12 agonism, confirmation assay; 61% of 3,400 active; HEK293 hcDAF-12 lit1-tk-luc reporter, luminescence; % of Δ7-dafachronic acid response; AID 743032; activation, % at 6.8 µM; shares compounds with hcDAF12 agonist;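 active = mean activation across triplicate tests above the threshold derived from the earlier primary screen, cut at about 5.5% in these data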;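 also: 0% = DMSO only wells and 100% = 3 µM Δ7-dafachronic acid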
hgDAF12 ag – hgDAF-12 agonism, confirmation assay | shares compounds with hgDAF-12 ag | HEK293 GAL4-hgDAF12 luciferase reporter, agonist mode; percent of butyrate response | activation, % at 6.8 µM | 80% of 3,300 active | AID 743050;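 active = mean activation over triplicate wells above the hit cutoff derived from the earlier primary screen, cut at about 11% in these data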;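 also: 0% = DMSO low control and 100% = 2 mM sodium butyrate high control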
LXRb DAF12 ctr – counter-screen for DAF-12 agonists: agonists of human LXR-beta; shares compounds with hgDAF-12 ag; HEK293 Gal4-LXR luciferase reporter, 24 h; activation, % at 6.8 µM; 3,300 tested, under 10 active; AID 743051;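 active = mean activation of the triplicate above a set limit carried over from the primary screen, none filed active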
Active calls of the source: *; / = no result shown. Only some compounds are listed: those with a hit (about 4.1% of all), similar ones and a draw of the others.

SMILES | hgDAF-12 ag | ssDAF-12 act | DAX1 inh-1 | hcDAF12 agonist | DAX1 inh-2 | LXRb hcDAF ctr | hcDAF12 conf | hgDAF12 ag | LXRb DAF12 ctr
Cc1ccc(S(=O)(=O)/N=C(/NC(=S)Nc2ccccc2)c2ccccc2)cc1 | 28.0* | 2.6* | 3.6 | 14.2* | 3.2 | 1.4 | 5.4 | 20.2* | 0.9
CC(C)NC(=O)c1cc(-c2ccc3c(c2)OCO3)on1 | 13.9* | -0.3 | 1.9 | 6.6* | 2.9 | 1.1 | 5.2 | 14.1* | 0.9
CCCn1cc(CCC(=O)Nc2ccc(Oc3cccnc3)cc2)c2ccccc21 | -0.7 | -1.8 | / | 1.1 | -0.2 | / | / | / | /
COc1cccc(/C=C/c2ccc3cccc(O)c3n2)c1 | 14.5* | 1.5* | 0.8 | 9.0* | 0.0 | 1.6 | 8.5* | 23.9* | 0.9
Cc1ccc(Nc2ncccc2C(=O)O)cc1C | 3.6 | -1.0 | 1.3 | 2.7 | 2.4 | / | / | / | /
C/C(C=Nn1c(-c2ccc(F)cc2)n[nH]c1=S)=C/c1ccco1 | -2.9 | -0.1 | / | 1.0 | 0.4 | / | / | / | /
COc1cccc(N(C(=O)c2nc3nccc(C)n3n2)c2nc3ccccc3s2)c1 | 19.7* | 1.1* | 1.2 | 8.4* | 4.0* | 1.3 | 5.2 | 16.4* | 0.8
CCOC(=O)[C@@]12CCC3=C1N(CCC3)C(=O)[C@H](CC(=O)NCc1ccccc1)C2 | -1.1 | -1.0 | / | 0.3 | 0.2 | / | / | / | /
O=C(Nc1ccc2ccccc2n1)c1ccc(Cl)cc1 | 15.0* | 0.7 | 3.1 | 10.1* | 1.5 | 1.7 | 7.0* | 19.2* | 0.8
CCC(=O)N[C@H]1C[C@@H]2O[C@@H](CO)CC[C@@H]2O[C@@H]1CCc1ccc(-c2cccc(OC)c2)cc1 | 1.1 | -1.2 | / | 0.1 | -0.7 | / | / | / | /
Nc1nnc(-c2ccc(F)cc2)s1 | 2.2 | -1.3 | -0.4 | -1.7 | 0.4 | / | / | / | /
Cc1ccc(-c2nc3ccsc3c(=O)[nH]2)cc1 | 21.5* | 1.4* | 1.6 | 11.8* | 3.7* | 0.9 | 14.0* | 14.6* | 0.5
c1coc(-c2nc3ccccc3s2)c1 | 9.3 | 0.8 | 1.2 | 4.3 | 1.3 | / | / | / | /
CC(=O)O[C@H]1[C@H](OC(C)=O)C[C@]2(OC(C)=O)C[C@H]1OC2=O | 2.4 | -1.3 | / | -1.9 | / | / | / | / | /
CC1=NC(=O)C(N=Nc2cccc(C(=O)O)c2)N1c1ccccc1 (stereo unspecified) | 15.9* | 1.5* | -4.4 | 10.4* | 3.4 | 1.4 | 12.9* | 16.0* | 1.0
Cc1cc(NC(=O)CSc2nc(N)c(NC(=O)c3ccccc3)c(=O)[nH]2)no1 | 3.1 | -1.7 | -1.2 | 2.5 | 0.7 | / | / | / | /
Cc1cc(C)c2c(N)c(-c3nc4ccccc4[nH]3)sc2n1 | 13.3* | 2.6* | 5.0* | 16.3* | 2.7 | 0.3 | 10.3* | 14.1* | 0.5
C[C@H](O)[C@@H]1CN2CCc3ccc(-c4ccc5c(c4)OCO5)cc3[C@@H]2C[C@@H]1N(C)Cc1cc(Cl)cc(Cl)c1 | 0.9 | -0.5 | / | -0.8 | 0.1 | / | / | / | /
O=C(Nc1ccc2[nH]ccc2c1)c1ccc(F)cc1 | 15.9* | 1.5* | -2.8 | 8.2* | 3.0 | 1.7 | 5.9* | 20.5* | 1.2
COC(=O)c1cc2c(c3c4cc(C)ccc4n(S(=O)(=O)c4ccc(OC)cc4)c13)C(=O)N(C)C2 | 2.1 | 0.6 | / | 0.2 | -1.5 | / | / | / | /
CC(=O)Nc1ccc(-c2cn3cc(C)ccc3n2)cc1 | 18.5* | -0.1 | -0.8 | 10.6* | 3.6* | 1.4 | 7.4* | 11.4* | 0.5
Nc1cc(-c2nc3ncccc3o2)ccc1Cl | 14.3* | 1.4* | 2.3 | 12.0* | 2.5 | 0.9 | 8.3* | 10.1 | 0.4
